Sampled rows, rich in hits. Any-hit rate of the full collection: about 8.8%.
HttQ103 aggreg = reduces HttQ103-GFP aggregates in PC12 cells; 220,000 compounds, 1.1% hits; PC12 HttQ103-GFP aggregates, Acumen cytometry, 40 h; Potency, µM (series often up to 46.1 µM), without a hit: at the top dose activity change, negative = inhibition, hits mostly inhibitors; active = well fitted curve in the direction sought with a large enough effect; inconclusive = small, poorly fitted or top-dose-only effect, or another doubt; inactive = no such curve, though single readings can be large; an effect the other way counts as inactive or inconclusive; note: % is set by controls: 0 for no effect and ±100 for the full control effect; nearly all actives have a fitted effect of over 60% in size
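Aggregate formation scored by laser-scanning cytometer (488 excitation, 500–530 emission) in lysed PC12 cells expressing Q103-GFP after 100 nM tebufenozide induction; library tested in dose series, with ATPLite reagent added in the multiplex.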
HPGD block = blocks human HPGD enzyme activity; AID 894; 150,000 compounds, 4.3% hits; P15428; purified HPGD, NADH fluorescence kinetic, PGE2 substrate; Potency, µM, for inactives: at the top dose activity change, negative = inhibition, actives largely listed as inhibitors; note: % is set by controls: 0 for no effect and ±100 for the full control effect
Target sequence (P15428 whole entry, looked up): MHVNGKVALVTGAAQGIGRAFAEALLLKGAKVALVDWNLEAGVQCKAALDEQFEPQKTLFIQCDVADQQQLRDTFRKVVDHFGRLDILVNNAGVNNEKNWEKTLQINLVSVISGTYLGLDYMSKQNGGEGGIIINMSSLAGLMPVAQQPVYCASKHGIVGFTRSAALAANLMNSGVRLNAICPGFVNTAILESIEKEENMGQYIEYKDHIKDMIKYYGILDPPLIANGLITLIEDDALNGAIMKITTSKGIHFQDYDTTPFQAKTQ
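NADH formation kinetics: reaction with 30 uM PGE2 and 1 mM NAD+ (final), 20 nM enzyme, Tris-HCl pH 8 with Tween 20, after 15 min compound preincubation at room temperature. Fluorescence change, last versus first of five reads.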
LMNA splice mod = LMNA splicing modulation; AID 1487; 200,000 compounds, 0.01% hits; HeLa LMNA splicing GFP/RFP minigene ratio, 48 h; Potency, µM (doses to about 46.1 µM), without a hit: top-dose ratio change, negative = inhibition, hits mostly inhibitors; active = well fitted inhibition curve with a large enough effect in the signal ratio, with a control signal flat, not every such curve was filed as active; inconclusive = small, poorly fitted or top-dose-only effect, or effect the other way, or a change in a side signal; the % refers to the signal ratio; note: % is set by controls: 0 for no effect and ±100 for the full control effect
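Read-out is the ratio of GFP to DsRed2 object intensity, acquired by 488 nm laser-scanning cytometry on HeLa lamin A-EGFP minigene reporter cells. Compound incubation 48 hrs at 37 °C in Opti-MEM with 2% FBS; DMSO 0.5% final.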
HTT ATP protect = cytoprotection in Huntington HTT-Q103 PC12 cell model; PC12 HTT-Q103 induced, cytoprotection, ATP luminescence, 40 h; Potency, µM (top dose mostly 56.4 µM), inactives show cytoprotection (ATP increase), hits mostly activators; 230,000 compounds, 0.14% hits; AID 1471; active = well fitted curve in the direction sought with a large enough effect; inconclusive = small, poorly fitted or top-dose-only effect, or another doubt; inactive = no such curve, though single readings can be large; an effect the other way counts as inactive or inconclusive; note: % of control where 0% means no effect; nearly all actives have a fitted effect of over 45% in size
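Cells were plated at 1500 per well in phenol red-free DMEM with 5% equine and 5% calf serum. Tebufenozide (100 nM final) and compounds were added, then ATPlite reagent, and luminescence was read.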
ALDH1A1 inh = ALDH1A1 (human) enzyme inhibition | P00352 | Purified ALDH1A1, NADH fluorescence, propionaldehyde substrate | Potency, µM (titrated, usually from 75.3 µM), for the others: top-dose activity, negative = inhibition, most hits filed as inhibitors | 220,000 compounds, 7.3% hits | AID 1030;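 note: plate controls were no enzyme wells and a reference inhibitor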
Target sequence (P00352 whole entry, looked up): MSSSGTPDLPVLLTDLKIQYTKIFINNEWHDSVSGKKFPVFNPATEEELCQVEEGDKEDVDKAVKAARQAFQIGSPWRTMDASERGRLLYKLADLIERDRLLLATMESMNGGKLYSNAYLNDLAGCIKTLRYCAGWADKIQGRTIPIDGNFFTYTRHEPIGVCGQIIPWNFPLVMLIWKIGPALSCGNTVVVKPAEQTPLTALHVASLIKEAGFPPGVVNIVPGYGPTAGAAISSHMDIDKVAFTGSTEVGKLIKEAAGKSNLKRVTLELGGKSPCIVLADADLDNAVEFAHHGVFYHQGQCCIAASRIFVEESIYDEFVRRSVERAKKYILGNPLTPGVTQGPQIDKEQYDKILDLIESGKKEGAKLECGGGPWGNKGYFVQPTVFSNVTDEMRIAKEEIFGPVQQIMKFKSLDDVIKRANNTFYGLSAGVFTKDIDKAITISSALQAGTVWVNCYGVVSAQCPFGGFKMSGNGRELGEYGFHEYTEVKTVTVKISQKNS
An asterisk follows results filed as active; ? = inconclusive; . = not tested or not shown; ! = not active in a repeat; [ ] = dose if it differs, or a comment. Unless noted, calls come from the whole dose curve; as a rule, active = well fitted inhibition curve with a large enough effect (not every such curve was filed as active); inconclusive = small, poorly fitted or top-dose-only effect, or another doubt; inactive = no such curve, though single readings can be large or run the other way. Potency is the fitted concentration of half-maximal effect.

SMILES	HttQ103 aggreg	HPGD block	LMNA splice mod	HTT ATP protect	ALDH1A1 inh
Cc1ccc(S(=O)(=O)Cc2ccc(C(=O)O)o2)cc1	24%	-23%	-3%	-4%	8.9µM*
CNC(=S)NCc1ccc2[nH]c3c(c2c1)CCCC3	8%[9.22 µM]	.	.	-41%	25µM*
COc1cccc([C@@H]2Oc3ccc(OC)cc3C(=O)[C@H]2OC(=O)NS(=O)(=O)c2ccc(C)cc2)c1	.	-8%	.	-116%	4%
C=CCNC(=S)N/N=C(\C)c1ccccn1	3.5µM*	-22%	?	-61%[10 µM]	?
Clc1ccc(OCc2nn3c(-c4ccco4)nnc3s2)cc1	?	?	?	-13%	22µM*
CCCOc1nc2c(c(=O)n(C)c(=O)n2C)n1Cc1cccc2ccccc12	13µM*	-6%	?	-88%	?
COC(=O)C(CC(C)C)NC(=O)c1cccs1 (stereo unspecified)	-10%[9.22 µM]	.	1%[46 µM]	-7%[10 µM]	13%
COc1ccc(Cc2nnc(NS(=O)(=O)c3ccccc3)s2)cc1	8%[9.22 µM]	.	-4%[46 µM]	13%[10 µM]	?
CCN1C(C)=C(C)S/C1=C1\SC(=S)N(N)C1=O	.	.	.	.	20µM*
Cc1ccc(-c2noc(CCC(=O)Nc3ccccc3C)n2)cc1	-1%	-7%	?	20%[0.074 µM]	-4%
O=C(c1ccc(COc2ccccc2Br)cc1)N1CCCCCC1	6%	.	.	-12%[10 µM]	-2%
Cc1nc2sccn2c1-c1csc(NCc2ccccc2)n1	7.1µM*	-21%	21%	-79%	11µM*
COc1ccc(C2C(=O)N(C3CCCCCC3)CC(=O)N2Cc2ccccc2)cc1 (stereo unspecified)	.	.	5%[46 µM]	.	.
CCS(=O)(=O)N1CCC(C(=O)N2CCOCC2)CC1	-12%	-14%	11%	10%	10%
Cc1occc1C(=O)Nc1ccc(S(=O)(=O)N2CCCC2)cc1	4µM*	-12%	?	-21%[0.074 µM]	?
COC(=O)CC1=COC2OCC3=CC[C@@H]1C32 (stereo partly specified)	.	.	.	-12%[10 µM]	9%[13.5 µM]
CN(Cc1cccnc1)C(=O)CC1C(=O)NCCN1Cc1ccc(-c2ccccc2)cc1 (stereo unspecified)	5%	.	.	-27%	16µM*
CC1CCCCN1S(=O)(=O)c1ccc(C(=O)Nc2nnc(-c3ccccc3Cl)o2)cc1 (stereo unspecified)	?	-8%	?	-25%[10 µM]	-5%
COc1ccccc1N1CCN(S(=O)(=O)CCNC(=O)C(c2ccccc2)c2ccccc2)CC1	.	.	-12%[46 µM]	.	.
COc1ccc(C(=O)c2cnc3ccccc3c2-c2ccccc2)cc1	?	?	5%	-69%	1.4µM*
O=C(Nc1nc2c(s1)CCCC2)c1cccnc1	-5%	-10%	21%	19%	11µM*
COc1ccc(N(CCC#N)C(=O)/C(C#N)=C/c2cccs2)cc1	16%	.	10%[46 µM]	-8%	14µM*
CC(=O)Nc1ccc2c(c1)ncn2C	-28%	6%	-2%	2%[1.9 µM]	35µM*
O=C(COc1ccccc1)N1CCN(C(=O)c2ccco2)CC1	7%	0%	8%	2%	?
Cc1noc(C)c1-c1nc(NCc2cccs2)c2ccccc2n1	.	.	-5%	-73%	9%
SMILES	HttQ103 aggreg	HPGD block	LMNA splice mod	HTT ATP protect	ALDH1A1 inh
CCOC(=O)N1CCC(NC(=O)c2ccc(CS(=O)(=O)c3c(Cl)cccc3Cl)o2)CC1	?	-7%	-6%	-5%	?
COc1cc([N+](=O)[O-])cc(/C=N/NC(=O)C(C)Nc2cccc3ccccc23)c1O (stereo unspecified)	13µM*	-24%	?	22%[10 µM]	-4%
S=C1NC2=C(CCC/C2=C\c2ccc(Cl)cc2)C(c2ccc(Cl)cc2)N1 (stereo unspecified)	12%[9.22 µM]	.	.	26%[10 µM]	13µM*
COc1cccc(CNC(=O)c2ccc(S(=O)(=O)N3CCCC3)cc2)c1	0%	-5%	0%	0%	13µM*
COc1ccccc1Nc1nc(C)cs1	31%	-16%	3%	-3%	18µM*
CN(CCc1ccccn1)c1ccc2c(c1)C(=O)c1ccccc1-2	.	-8%	.	12%[10 µM]	-5%[13.5 µM]
CCOc1ccc(S(=O)(=O)NC2CCCCCC2)cc1	9%[9.22 µM]	.	?	38%[10 µM]	?
Cc1ccc(S(=O)(=O)NCC(=O)N(CC(=O)NCC2CCCO2)Cc2ccco2)cc1 (stereo unspecified)	7%[9.22 µM]	.	-1%[46 µM]	15%[10 µM]	18µM*
CCCCC/C=C\C/C=C\C/C=C\C/C=C\CCCC(=O)C(F)(F)F	.	-4%	.	?	20µM*
O=C(c1nc(-c2ccc(Cl)cc2)n2c1CCCCC2)N1CCN(c2ccc(F)cc2)CC1	.	.	-23%[46 µM]	.	.
Cc1ccc(C(=O)Oc2ccc(-c3nccc(-c4ccccn4)n3)cc2)cc1	-8%	-17%	-9%	2%[10 µM]	9%
CCC1CCCCN1C(=O)c1c[nH]c2ccc(S(=O)(=O)Nc3cccc(OC)c3)cc2c1=O (stereo unspecified)	.	.	-7%[46 µM]	.	.
Cc1cc(C)nc(Sc2ccc(C=O)cc2[N+](=O)[O-])n1	1%[9.22 µM]	.	-2%[46 µM]	13%[10 µM]	7.1µM*
Cc1cc(C)c2c(CN3CCOCC3)cc(=O)oc2c1C	-2%[9.22 µM]	.	.	-22%[10 µM]	.
c1ccc(OCc2nn3c(Cn4nnc5ccccc54)nnc3s2)cc1	10%	8.9µM*	22%	-15%	7.9µM*
CC(C)(C)C1CCc2c(sc(NC(=O)C3CCCO3)c2C(N)=O)C1 (stereo unspecified)	?	-9%	18%	-17%	?
S=C1NC2=C(CCCC2=C2SCCCS2)C(c2ccccc2)N1 (stereo unspecified)	8%	.	.	-8%	1µM*
COc1ccc(C)cc1-n1nnnc1SCc1nc2ccccc2s1	-28%	-22%	?	-19%	11µM*
Cc1ccccc1OCc1nnc(SCC(=O)Nc2ccc3c(c2)OCO3)n1C	5%	-16%	24%	-28%	8%
COc1ccc2c(c1)CCc1sc(NC(=O)c3ccco3)nc1-2	-2%	?	-2%	-23%	22µM*
COc1ccc(/C=N/Nc2nc(-c3cccnc3)nc3ccccc23)cc1OC	-14%[9.22 µM]	.	.	-15%[10 µM]	.
Nc1cc2ccncc2c2ccccc12	0.35µM*	.	.	20%[10 µM]	.
CN1CCN(C(=O)c2ccc(C(F)(F)F)cc2)CC1	16%	.	-13%[46 µM]	16%	9%

Screens (PubChem BioAssay)
